Bioassay records as filed in PubChem BioAssay.
TRPM1 prom inh: reduces MITF-dependent TRPM1 promoter luciferase signal; SK-MEL-5 TRPM1 promoter luciferase, 24 h; 330,000 compounds, 0.83% hits; AID 488899; inhibition, % at 12.5 µM;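 active = mean inhibition across replicates of 60% or more, whatever share of single replicates reaches that level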
Shn3 3UTR inh: Schnurri-3 reporter inhibition in Clone20 osteoblasts. 360,000 compounds, 0.52% hits. inhibition, % at 12.5 µM. Clone20 osteoblast Shn3 3'UTR firefly luciferase, 24 h;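 active = mean inhibition of at least 75% with every replicate also reaching 75%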
PAX8 reporter: lowers PAX8-driven luciferase in RMG-I cells; RMG-I TPO-luciferase reporter, SteadyGlo, 24 h; inhibition, % at 12.6 µM; 360,000 compounds, 1.2% hits;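 active = mean replicate inhibition at least 60% with every replicate also reaching 60%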;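 note: luciferase light reporting Pax8 driven TPO promoter activity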
ABHD5-PLIN5 inh: ABHD5-PLIN5 protein interaction inhibition; Split G. princeps luciferase complementation, luminescence, 4 h; 360,000 compounds, 0.78% hits; Q00G26+Q8WTS1; AID 602281; inhibition, % at 4 µM;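 active = inhibition above the mean inhibition across every tested compound plus 3 SD, cut at about 22% in these data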
Peg3 prom inh: inhibitors of Peg3 promoter; AID 588405; 360,000 compounds, 1.7% hits; inhibition, % at 20 µM; HeLa PEG-Prom luciferase reporter, luminescence, overnight;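 active = inhibition of at least 50% at 20 µM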
EWS-Fli block: blocks EWS/Fli oncoprotein-driven transcription. A673 NR0B1-luciferase reporter, viability-normalised. inhibition, % at 12.6 µM. 350,000 compounds, 0.67% hits. AID 651661;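 active = mean inhibition of at least 50% after viability correction, with every replicate also passing that limit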;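 note: firefly luciferase signal divided by Alamar Blue viability fluorescence both relative to DMSO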
ABHD5-PLIN5 conf: ABHD5-PLIN5 interaction inhibition, confirmed | shares compounds with ABHD5-PLIN5 inh | biochemical ABHD5-PLIN5 interaction, luminescence | inhibition, % at 4 µM | 2,200 compounds, 67% hits | AID 651612; in the data active = inhibition above about 23%
HNF4 counter: HNF4 split-luciferase signal hit, counter-screen. shares compounds with ABHD5-PLIN5 inh. HNF4 dimerization, luminescence, biochemical. inhibition, % at 4 µM. 2,200 compounds, 77% hits;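 active = mean inhibition across replicate wells exceeding the computed hit threshold, cut at about 13% in these data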;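 note: light from luciferase halves that rejoin when HNF4 fusion proteins dimerize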
Hits are given with their value; i = inactive; nt = no result given. A selection: hits, their analogues and other compounds. The true share with any hit is near 3%.

SMILES | TRPM1 prom inh | Shn3 3UTR inh | PAX8 reporter | ABHD5-PLIN5 inh | Peg3 prom inh | EWS-Fli block | ABHD5-PLIN5 conf | HNF4 counter
CO[C@H]1CN(C)C(=O)c2cc(NC(C)=O)ccc2OC[C@H](C)N(CC2CC2)C[C@@H]1C | nt | nt | i | nt | nt | i | nt | nt
O=c1[nH]c(/C=C\c2ccccc2F)nc(O)c1[N+](=O)[O-] | i | i | i | 33 | i | i | 55 | 43
O=C(OCC(=O)N1N=C(c2ccc(Cl)cc2)CC1c1ccco1)c1cccnc1 (stereo not given) | i | i | i | 49 | i | i | 29 | 26
COc1ccc(NC(=O)O[C@@H](C)[C@@H]2CN3CCc4c([nH]c5ccc(-c6ccc(OC)cc6)cc45)[C@@H]3C[C@@H]2N(C)C(=O)Nc2ccc(OC)cc2)cc1 | nt | i | i | i | i | i | nt | nt
O=C(CCl)N1N=C(c2ccco2)CC1c1ccco1 (stereo not given) | i | i | i | 38 | i | i | 25 | 22
CN(C)C(=O)c1ccc(-c2cccc(-c3nc(C(=O)N(C)C)cc4c3[C@@H](CCO)N([S@](=O)C(C)(C)C)C4)c2)cc1 | nt | nt | i | nt | nt | i | nt | nt
CNc1nc(C(=O)O)nc(N2CCOCC2)n1 | i | i | nt | i | i | i | nt | nt
CC(NC(=O)/C=C/c1ccco1)c1nc2ccccc2n1Cc1cccc(Cl)c1 (stereo not given) | i | i | i | 26 | i | i | 37 | 58
CC(C)NC(=O)Nc1cccc2c1O[C@@H](CN(C)S(C)(=O)=O)[C@@H](C)CN([C@H](C)CO)C2=O | nt | nt | i | nt | nt | i | nt | nt
CS(=O)(=O)N1CC2(C1)[C@@H](c1ccccc1)[C@@H](CO)N2CC1CCCC1 | nt | nt | nt | nt | nt | i | nt | nt
CN(C)CCN(Cc1ccc(Cl)cc1)c1ccccn1 | i | i | i | i | i | i | nt | nt
Cc1ccc(C(=O)NC(=C(Cl)Cl)S(=O)(=O)c2ccc(C)cc2)cc1 | i | i | nt | i | i | nt | nt | nt
O=C(C1CCC1)N1CC2(C1)[C@H](c1ccccc1)[C@H](CO)N2CC1CCCC1 | nt | nt | nt | nt | nt | i | nt | nt
Cn1cnc(S(=O)(=O)N[C@@H]2C=C[C@H](CC(=O)N3CCN(c4ccccc4)CC3)O[C@@H]2CO)c1 | nt | nt | i | nt | nt | nt | nt | nt
CC1C/C(=C/c2ccncc2)C(=O)/C(=C/c2ccncc2)C1 (stereo not given) | 106 | i | 85 | 96 | 104 | 78 | 103 | 106
CC1CCN(S(=O)(=O)c2ccc(NC(=O)Cn3nnc(-c4ccccc4F)n3)cc2)CC1 | i | i | nt | 25.7 | i | nt | 41.1 | i
Cc1noc(C)c1NC(=O)N(C)C[C@H]1OCCCC[C@@H](C)Oc2ccc(NS(=O)(=O)c3cn(C)cn3)cc2C(=O)N([C@H](C)CO)C[C@H]1C | nt | nt | i | nt | nt | i | nt | nt
Cc1ccccc1-n1nc(C(=O)c2cccs2)cc(-c2nc3ccccc3[nH]2)c1=N | i | i | i | i | i | nt | nt | nt
C[C@H]1CN([C@@H](C)CO)C(=O)c2cccc(NS(=O)(=O)c3ccc(F)cc3)c2O[C@H]1CN(C)Cc1ccc(C(=O)O)cc1 | nt | nt | nt | nt | nt | i | nt | nt
Cc1ccc(C(=O)Nc2nc(-c3ccco3)c(-c3ccco3)s2)o1 | i | i | i | 28 | i | i | i | 17
Cc1cccc(Cn2cc(/C=C/[N+](=O)[O-])c3ccccc32)c1 | i | i | nt | 25 | i | nt | 91 | 86
CC(C)c1cn(CC[C@H]2CC[C@@H](NS(=O)(=O)c3ccc(F)cc3)[C@H](CO)O2)nn1 | nt | nt | i | nt | nt | i | nt | nt
N#CC1=C(Nc2ccccc2Cl)SC2(CCCC2)NC1=O | nt | i | nt | 33.0 | i | nt | i | 19.2
Cc1ccc(S(=O)(=O)N(C(=O)c2ccco2)c2cc3sc(=O)oc3c3ccccc23)cc1 | i | i | i | 31 | i | nt | i | 109
O=C1C(=O)N(CCN2CCCCC2)c2ccccc21 | i | i | nt | i | i | nt | nt | nt
SMILES | TRPM1 prom inh | Shn3 3UTR inh | PAX8 reporter | ABHD5-PLIN5 inh | Peg3 prom inh | EWS-Fli block | ABHD5-PLIN5 conf | HNF4 counter
Cc1c(C(=O)OCC(C)C)[nH]c2c1C(=O)CC(c1ccco1)C2 (stereo not given) | i | i | 68.5 | 28.0 | i | 53.4 | i | i
Cc1ccc(C(NC(=O)NCCCN2CCOCC2)=C(Cl)Cl)cc1F | i | i | i | i | i | nt | nt | nt
O=S(=O)(/N=S1/CC=CCN1S(=O)(=O)c1ccccc1)c1ccccc1 (stereo not given) | i | i | nt | 71.5 | i | nt | 60.0 | 101.3
COCC#Cc1ccc2c(c1)O[C@H](CN(C)C(=O)c1ccccc1)[C@H](C)CN([C@H](C)CO)S2(=O)=O | nt | nt | nt | nt | nt | i | nt | nt
CC1CN(C2=CC(=O)CCC2)CC(C)O1 (stereo not given) | i | i | i | 31 | i | i | i | 13
Cc1ccc(Oc2c(C(N)=O)cc([N+](=O)[O-])cc2[N+](=O)[O-])cc1 | 92 | 93 | i | 63 | 106 | nt | 95 | 74
Cc1ccc(Cl)c(NC(=O)COC(=O)CNS(=O)(=O)/C=C/c2ccccc2)c1Cl | i | i | i | 44.1 | i | nt | i | i
O=C(COC(=O)CCC(=O)c1ccc(Cl)cc1)NCc1ccco1 | i | i | i | 25 | i | i | i | i
Cc1ccc(S(=O)(=O)c2ccc([N+](=O)[O-])cn2)cc1 | 91 | 95 | 111 | 49 | 107 | 61 | 75 | 112
O=C(COc1cccnc1[N+](=O)[O-])N1N=C(c2ccc(Cl)cc2)CC1c1ccco1 (stereo not given) | i | i | i | i | i | i | nt | nt
O=C(NNC(=O)C1CC1)c1ccccc1[N+](=O)[O-] | i | i | i | 31.5 | i | nt | i | i
CN(C)CCC(=O)C(Cc1ccccc1)c1ccccc1 (stereo not given) | i | i | i | 29 | 89 | i | 60 | 93
Cc1nnc(Sc2cc(NCCCO)c([N+](=O)[O-])c3nonc23)s1 | 75.0 | i | 75.3 | 27.1 | 56.1 | i | 48.6 | 110.9
COc1ccc(CN(C)C[C@H]2OCCCC[C@@H](C)Oc3ccc(NC(=O)NC(C)C)cc3C(=O)N([C@@H](C)CO)C[C@H]2C)cc1 | nt | nt | i | nt | nt | i | nt | nt
COc1cccc(CNc2nc3cc(-c4ccc(C(=O)N5CCN(C)CC5)cc4)sc3c(=O)n2C)c1 | nt | i | i | 23.6 | i | i | i | i
C=CC[C@]12N=C(c3ccc(OCCCO)cc3)O[C@H]1c1ccccc1CN(C(=O)c1ccccc1)C2=O | nt | nt | i | nt | nt | i | nt | nt
CO[C@H]1CN(C)C(=O)c2ccc(NS(=O)(=O)c3cccc(F)c3)cc2OC[C@H](C)N(Cc2cc(F)ccc2F)C[C@@H]1C | nt | nt | i | nt | nt | i | nt | nt
CC1(C)CC(=O)C(C(C2=C(O)CC(C)(C)CC2=O)c2ccc(Br)s2)C(=O)C1 (stereo not given) | i | i | i | 67 | i | i | 91 | 97
Cc1ccccc1S(=O)(=O)N1CC(=O)N2[C@H](CO)[C@H](c3ccc(C#CCC(C)C)cc3)[C@@H]2C1 | nt | nt | i | nt | nt | i | nt | nt
c1ccc(CNc2ncnc3sccc23)cc1 | i | i | i | i | i | nt | nt | nt
O=C(C[C@H]1CC[C@@H]2[C@H](COC[C@H](O)CN2Cc2ccncc2)O1)NCc1ccncc1 | nt | nt | i | nt | nt | i | nt | nt
